Data published in PubChem BioAssay AID1159580 (chemical genetic matrix, 2015).
Several values for one entry are separate records, joined by “and”; a condition that tells them apart may be missing. Identical values can stand only once. In all, about 5,500 compounds went through this assay and about 2,000 (36%) were called active. Inconclusive results (about 18%) are left out. Cut-off read from the data, not from the text of the source: active = normalized growth mostly below about 0.91 (no sharp cut-off); inconclusive = no clear call, values can overlap the other calls; inactive = mostly above about 0.92. The list shows a part of the results.

Assay: chemical genetic growth profiling, strain panel (AID 1159580);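 note: tested at 20 µM; growth read once vehicle control cultures reached saturation at 30 °C; 1 = growth at the plate median or of vehicle wells; lower values mean less growth of the strain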
Conditions: S. cerevisiae deletion strains, growth OD

Measured: normalized growth

CCCc1nc(C(C)(C)O)c(C(=O)OCc2oc(=O)oc2C)n1Cc1ccc(-c2ccccc2-c2nn[nH]n2)cc1
inactive: locus YAL013W, strain DEP1, hits give low values 0.99 | locus YAL021C, strain ccr4, hits give low values 0.976 | locus YAL026C, strain drs2, hits give low values 0.966 | locus YAL030W, strain snc1, hits give low values 0.955 | locus YBL061C, strain skt5, hits give low values 0.979 | locus YBR009C, strain hhf1, hits give low values 1 | locus YBR021W, strain FUR4, hits give low values 0.987 | locus YBR023C, strain chs3, hits give low values 0.961 | locus YBR171W, strain sec66, hits give low values 0.957 | locus YBR229C, strain ROT2, hits give low values 0.989 | locus YBR231C, strain swc5, hits give low values 0.974 | locus YBR279W, strain paf1, hits give low values 0.973 | locus YCL011C, strain gbp2, hits give low values 0.945 | locus YCL016C, strain dcc1, hits give low values 0.994 | locus YCL029C, strain bik1, hits give low values 0.982 | locus YCL069W, strain vba3, hits give low values 0.987 | locus YCR088W, strain abp1, hits give low values 0.977 | locus YDL005C, strain med2, hits give low values 0.983 | locus YDL035C, strain GPR1, hits give low values 1 | locus YDL040C, strain nat1, hits give low values 0.976 | locus YDL074C, strain BRE1, hits give low values 1.01 | locus YDL101C, strain DUN1, hits give low values 0.991 | locus YDL134C, strain PPH21, hits give low values 0.986 | locus YDL185W, strain tfp1, hits give low values 0.983 | locus YDL192W, strain arf1, hits give low values 0.985 | locus YDR001C, strain nth1, hits give low values 0.945 | locus YDR069C, strain doa4, hits give low values 0.956 | locus YDR101C, strain arx1, hits give low values 0.994 | locus YDR137W, strain rgp1, hits give low values 0.943 | locus YDR150W, strain NUM1, hits give low values 1 | locus YDR159W, strain sac3, hits give low values 0.933 | locus YDR162C, strain NBP2, hits give low values 1 | locus YDR195W, strain ref2 0.922 | locus YDR297W, strain sur2, hits give low values 0.981 | locus YDR318W, strain mcm21, hits give low values 0.994 | locus YDR334W, strain swr1, hits give low values 0.945 | locus YDR335W, strain msn5, hits give low values 0.952 | locus YDR388W, hits give low values 0.987 | locus YDR392W, strain spt3, hits give low values 1.02 | locus YDR502C, strain sam2, hits give low values 0.986 | locus YEL003W, strain gim4, hits give low values 0.972 | locus YEL037C, strain rad23, hits give low values 0.968 | locus YEL061C, strain CIN8 (second series), hits give low values 0.955 | locus YEL061C, strain CIN8, hits give low values 1.01 | locus YER015W, strain faa2, hits give low values 0.99 | locus YER016W, strain bim1, hits give low values 0.967 | locus YER110C, hits give low values 0.985 | locus YER111C, strain swi4, hits give low values 0.965 | locus YER155C, strain BEM2 (second series), hits give low values 0.906 | locus YER155C, strain BEM2, hits give low values 1.02 | locus YER167W, strain BCK2, hits give low values 0.99 | locus YFR010W, strain ubp6, hits give low values 0.967 | locus YGL078C, strain dbp3, hits give low values 0.99 | locus YGL086W, strain mad1, hits give low values 0.986 | locus YGL167C, strain pmr1, hits give low values 0.957 | locus YGL173C, strain kem1, hits give low values 0.985 | locus YGL227W, strain vid30, hits give low values 0.96 | locus YGL240W, strain doc1, hits give low values 0.949 | locus YGL248W, strain PDE1, hits give low values 0.99 | locus YGL253W, strain hxk2, hits give low values 0.962 | locus YGR078C, strain PAC10, hits give low values 1.02 | locus YGR135W, strain pre9, hits give low values 0.995 | locus YGR229C, strain SMI1, hits give low values 1 | locus YGR252W, strain gcn5, hits give low values 1.02 | locus YHR013C, strain ard1, hits give low values 0.978 | locus YHR027C, strain rpn1, hits give low values 0.973 | locus YHR030C, strain SLT2, hits give low values 0.99 and 0.967 | locus YHR079C, strain IRE1 (second series), hits give low values 0.984 | locus YHR079C, strain IRE1, hits give low values 0.954 | locus YHR094C, strain hxt1, hits give low values 0.989 | locus YHR129C, strain ARP1, hits give low values 0.987 | locus YHR142W, strain chs7, hits give low values 1 | locus YHR200W, strain rpn10, hits give low values 0.981 | locus YIL066C, strain RNR3, hits give low values 0.994 | locus YIL073C, strain SPO22, hits give low values 1.02 | locus YIL125W, strain kgd1, hits give low values 0.989 | locus YIR030C, strain dcg1, hits give low values 0.982 | locus YJL092W, strain hpr5, hits give low values 0.982 | locus YJL095W, strain BCK1 (second series), hits give low values 0.973 | locus YJL095W, strain BCK1, hits give low values 0.987 and 0.988 | locus YJL115W, strain asf1, hits give low values 0.967 | locus YJL129C, strain trk1, hits give low values 0.965 | locus YJL134W, strain LCB3, hits give low values 0.994 | locus YJL154C, strain vps35, hits give low values 0.966 | locus YJL164C, strain tpk1, hits give low values 0.996 | locus YJL166W, strain qcr8, hits give low values 0.966 | locus YJL168C, strain set2, hits give low values 0.997 | locus YJL187C, strain SWE1 (second series), hits give low values 0.987 | locus YJR043C, strain POL32, hits give low values 0.997 | locus YJR066W, strain TOR1, hits give low values 0.931 | locus YJR075W, strain HOC1, hits give low values 1.01
